Bioassay records (PubChem)
Sampled rows, rich in hits. Any-hit rate of the full collection: about 27%.
PTK2B oligo ant: Pyk2 (human) oligomerization antagonism; z-score (the deposit names both 25 µM and 10 µM); Q14289; Q293 cells, Pyk2 FERM NanoBiT luminescence; hits give low values; AID 1347419; actives 0.83% (n = 99,000);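 active means Z-score of -3 or lower, scaled per plate to the spread of control and sample wells; inactive means z-score above -3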;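 further: negative z-score means lost luminescence so less FERM oligomerization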
CYP2C19 activ: increases human CYP2C19 enzyme activity; P33261; recombinant CYP2C19, luciferin-H EGE luminescence; hits give high values; 0 = fully inhibited enzyme, 1 = untreated enzyme; activation factor at 5 µM; 96,000 tested, under 10 active; AID 1025;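 active means activation factor of at least 2 at 5 µM in the primary screen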;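 further: 0 = wells with 2.5 mM tranylcypromine and 1 = vehicle-only wells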
CYP2C9 activ: increases human cytochrome P450 2C9 activity | recombinant CYP2C9, luciferin-H conversion, luminescence; hits give high values; factor 1 = untreated enzyme, 0 = blocked | activation factor at 5 µM | actives 1.4% (n = 96,000);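 active means activation factor of 2 or more for CYP2C9 at a 5 µM dose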;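 further: 0 = sulfaphenazole-blocked wells and 1 = vehicle-only wells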
Cav32 inh: inhibitors of human Cav3.2 T-type calcium channel. Cav3.2-expressing cells, Fluo-4 calcium fluorescence FDSS; hits give low values. B-score at 10 µM. actives 4% (n = 100,000). O95180;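 active means single-dose well whose peak fluorescence ratio is a statistical outlier from its plate by either plate-standardised score or position-corrected B-score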
CYP2C9 inhib: inhibitors of human CYP2C9; actives 20% (n = 96,000); AID 777; P11712; inhibition, % at 5 µM; CYP2C9 Supersomes, luciferin-H conversion, luminescence;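 active means blocking of liver enzyme CYP2C9 beyond about 50% at 5 µM, limit read from the data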
CYP2C19 inh: inhibitors of human CYP2C19; P33261; CYP2C19 Supersomes, luciferin-H EGE luminescence, 30 min; inhibition, % at 5 µM; actives 21% (n = 96,000);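 active means CYP2C19 inhibition above a set limit at 5 µM in the primary screen, cut at about 50% in these data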;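 further: plate controls were negative control wells for no effect and 2.5 mM tranylcypromine positive control for full effect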
* marks the source's active call; other numbers are inactive results; nt = no result given.

SMILES	PTK2B oligo ant	CYP2C19 activ	CYP2C9 activ	Cav32 inh	CYP2C9 inhib	CYP2C19 inh
CCCn1c(C)cc(=O)c2cc(NC(=O)c3cnccn3)ccc21	-0.21	1	1.1	0.13	-9	0
CC1(C)Cc2c(C#N)c(SCCOc3ccccc3)nc(N3CCOCC3)c2CO1	-1.6	0.1	0	-3.5	99*	89*
COc1ccc(CCNc2nc(C)nc3c2oc2ccccc23)cc1OC	0.63	0.5	0.6	-1	37	49
COc1ccc(C2SCC(=O)N2c2c(C)n(C)n(-c3ccccc3)c2=O)c(OC)c1 (centres undefined)	0.77	0.4	0.9	-0.24	14	55*
O=C(c1cc(-c2ccco2)nn1-c1cccc(Cl)c1)N1CCCCC1	-0.29	0.4	0.1	-5.9*	87*	64*
COc1ccc(Oc2nc(C)cc(C)c2S(C)(=O)=O)cc1	0.81	0.9	0.9	nt	6	14
Cc1ccc(C(=O)Nc2ccon2)cc1S(=O)(=O)N1CCOCC1	-0.16	1.1	1	0.19	2	-7
Cc1ccc([N+](=O)[O-])cc1NC(=S)NC(=O)C(C)(C)C	0.06	0.4	0.2	-2.8	82*	59*
CC(C)C(c1nnnn1C1CCCC1)N1CCN(C(=O)c2ccco2)CC1 (centres undefined)	-0.74	1	0.5	-1.6	50*	5
CC(C)C(C)(C#N)NC(=O)CSc1ncnc2sc(-c3ccccc3)cc12 (centres undefined)	-1.3	0	0.2	-0.34	83*	96*
COCCCNC(=S)NNC(=S)Nc1ccc(F)cc1F	-0.56	0.7	0.6	0.54	41	26
CC(=O)n1nc(-c2cccc(C)c2)nc1SCC(=O)Nc1ccccc1	0.62	0.4	0.4	-2.5	61*	55*
CCc1ccccc1N(CC(=O)N/N=C/c1ccc(OC(=O)OC)c(OC)c1)S(C)(=O)=O	-1	0.7	0.5	nt	50*	30
Cc1c(Br)c([N+](=O)[O-])nn1CC(=O)NCc1cccnc1	0.25	0.1	0.3	-0.16	68*	90*
COc1cc(S(=O)(=O)NCc2ccccc2)ccc1F	0.55	0	2.2*	0.4	-119	98*
Cc1ccc([C@@H]2C3COCC=C3C(C#N)=C(N)C2(C#N)C#N)o1 (some centres undefined)	0.84	0.3	0.5	0.018	49	69*
O=c1oc2cc(O)ccc2c2c1CCCC2	2	0.8	2.6*	0.47	-164	20
CCCC(=O)Nc1ccccc1-c1nnn(CC(=O)Nc2ccc(OC)cc2)n1	-0.51	0.8	0.7	-1.2	33	20
O=C(O)C1CCCN1S(=O)(=O)c1cc(Cl)ccc1Cl (centres undefined)	0.94	0.9	2.2*	0.13	-116	5
NC(=S)Nc1nc2ccccc2[nH]c1=O	nt	1	1	nt	0	0
COc1cccc(Nc2nnc(SCC(=O)N3CCOCC3)s2)c1	-0.35	1	1	0.063	-5	-4
CCN(Cc1nc2cc(OC)c(OC)cc2c(=O)[nH]1)C(=O)c1ccc(S(=O)(=O)N(C)C)cc1	0.6	0.7	0.5	1.7	54*	30
CC(=O)c1ccc(OC(C)C)c(CN2CCCCC2)c1	-1	1.1	1.1	1	-9	-11
COc1ccc(OC)c(-c2cc(C(=O)NCCN3CCOCC3)no2)c1	0.07	1.1	1.9	0.7	-88	-10
Cc1cc2nnc(SC3CCCCN(C(=O)c4ccc(F)cc4)C3=O)n2c2ccccc12 (centres undefined)	0.04	0.2	0.7	nt	29	84*
SMILES	PTK2B oligo ant	CYP2C19 activ	CYP2C9 activ	Cav32 inh	CYP2C9 inhib	CYP2C19 inh
O=C(CSc1nnnn1C1CCCCC1)NCCc1ccccc1	0.76	0.9	0.9	1.6	15	9
O=C(c1ccccc1)N(Cc1ccco1)C1CCS(=O)(=O)C1 (centres undefined)	0.98	0.9	1.1	0.19	-9	14
O=C(/C(=C/c1ccccc1)c1ccccc1)N1CCCCC1	-0.23	0.7	0.3	-2.2	74*	32
Cn1c(C2=C(O)CN(c3ccc4c(c3)OCCO4)C2=N)nc2ccccc21	-0.31	0.8	1	0.58	0	16
CCOC(=O)c1nc(NCc2cccnc2)c2ccccc2n1	-0.47	1	0.6	0.064	41	-1
COCC(C)n1c(C)cc(C(=O)COc2ccc(S(=O)(=O)N3CCOCC3)cc2Cl)c1C (centres undefined)	0.13	0.5	0.4	-0.066	58*	51*
Cn1c(-c2ccc(C=O)s2)nc2c3ccccc3c3ccccc3c21	-3.6*	1.1	0.8	-5.5*	24	-10
FC(F)(F)c1cc(CCN2C(=S)NC[C@@H]2CC2CCCCC2)cc(C(F)(F)F)c1	nt	nt	nt	-1.6	nt	nt
O=C(C(Cc1ccccc1)n1cccc1)N1CCN(c2cccc(Cl)c2)CC1 (centres undefined)	nt	0.2	0.3	-4.3	70*	82*
C/C(CC1CC(COCCC(C)C)OC1=O)=N\NC(N)=S (centres undefined)	0.54	1	1.2	0.43	-25	-1
CCOC(=O)CSc1cc(C)nc(NC(C)=O)n1	-0.41	1	1	-0.21	-1	3
Cc1cc(NC(=O)c2c(F)cccc2F)n(-c2nc3ccccc3[nH]2)n1	-1.7	0.7	0.5	-0.6	52*	29
CCOc1ccccc1-c1nc(-c2cc3ccccc3nc2OC)no1	-1.6	0.9	1	0.066	0	6
CC1=C(C(=O)OC(C)C)C(c2cccs2)C(C(=O)OC(C)C)=C(C)N1	-2.2	nt	nt	nt	nt	nt
Cc1c(NC(=O)CC2CC(C)OC2=O)c(=O)n(-c2ccccc2)n1C (centres undefined)	-0.25	nt	nt	0.77	nt	nt
CC(NC(=O)c1ccco1)c1ccc2c(c1)OCCO2 (centres undefined)	0.09	nt	nt	1.2	nt	nt
O=C(N/N=C/C1C(c2ccccc2)C1(Cl)Cl)c1cccc(Br)c1 (centres undefined)	-1.1	0.8	0.3	-6.7*	70*	18
O=c1c2cnn(-c3ccccc3)c2nc(-c2cccs2)n1-c1ccc(Br)cc1	-1.6	nt	nt	-2	nt	nt
COC(=O)c1ccc(CSc2nnnn2-c2ccc(C)cc2C)o1	-0.78	0.1	0.1	-2.2	86*	90*
N#CC1(c2ccccc2)CCCN1C(=O)c1ccc(Br)o1 (centres undefined)	-0.33	0.7	0.8	-0.14	17	29
CCCCN(CCCC)CCNC(=O)CNC(=O)c1cccs1	0.67	0.9	0.8	0.053	18	8
O=C(C1=COCCO1)N1CCN(C(c2ccccc2)c2ccccc2)CC1	-0.92	1	0.3	-0.87	67*	4
Nc1ccnn1Cc1cccs1	0.58	nt	nt	nt	nt	nt
CCSc1nc(C2CC2)cc(-c2ccco2)c1C#N	-0.83	0.9	1.3	0.77	-34	14
